For 31 compounds, Potency, activity, negative = inhibition and activity change, negative = inhibition results are on record in PubChem BioAssay (Tox21).

In experiment [1] the target is Acetylcholinesterase (Homo sapiens) (UniProt P22303). The experiment in a line: Acetylcholinesterase (AChE) small molecule antagonists: colormetric cell-based qHTS assay (AID 1347395). Also: nearly all actives have a fitted effect of over 30% in size. Conditions: SH-SY5Y cells AChE activity, colorimetric (Ellman); series mostly up to 115 µM. The gist of the method: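 In this cell-based qHTS, attached SH-SY5Y cells were treated with test chemicals for 30 min, after which acetylthiocholine hydrolysis was followed by DTNB colour development over 90 min at 37 C.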
Acetylcholinesterase (Homo sapiens), sequence (P22303 whole entry, looked up): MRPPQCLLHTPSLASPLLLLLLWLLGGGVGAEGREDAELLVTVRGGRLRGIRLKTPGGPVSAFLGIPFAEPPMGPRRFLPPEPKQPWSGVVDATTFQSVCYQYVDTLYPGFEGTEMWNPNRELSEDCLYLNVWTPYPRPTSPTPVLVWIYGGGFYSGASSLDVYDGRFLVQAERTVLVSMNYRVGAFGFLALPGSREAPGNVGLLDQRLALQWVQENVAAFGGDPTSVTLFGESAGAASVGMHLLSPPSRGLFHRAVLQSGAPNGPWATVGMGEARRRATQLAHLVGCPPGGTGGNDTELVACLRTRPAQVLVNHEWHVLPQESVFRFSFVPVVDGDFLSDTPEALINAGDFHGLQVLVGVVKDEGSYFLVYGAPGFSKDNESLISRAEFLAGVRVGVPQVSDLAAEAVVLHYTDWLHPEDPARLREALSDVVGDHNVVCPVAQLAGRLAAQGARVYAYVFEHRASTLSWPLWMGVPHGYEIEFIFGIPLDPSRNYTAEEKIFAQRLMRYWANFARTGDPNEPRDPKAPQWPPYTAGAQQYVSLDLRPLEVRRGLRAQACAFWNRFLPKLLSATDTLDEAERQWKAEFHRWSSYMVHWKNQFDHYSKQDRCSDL
For orientation: Quantitative high-throughput screening tests each substance at several concentrations.

Experiment [2] has the same target. The experiment is described as follows: Acetylcholinesterase (AChE) small molecule antagonists: enzyme-based qHTS assay (AID 1347397). Also: nearly all actives have a fitted effect of over 55% in size. Also: potency is read from the fitted curve at half-maximal effect. Conditions: Potency: AChE enzyme activity inhibition; outcome: AChE enzyme activity inhibition; series mostly up to 115 µM. The method in brief: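 First, recombinant human AChE (50 mU/mL as dispensed) received test compound or DMSO. Second, plates stood 30 min at room temperature. Third, DTNB and acetylthiocholine were added, followed by 10 min at room temperature and colorimetric detection.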

For experiment [3] the target is unchanged. The experiment is described as follows: Acetylcholinesterase (AChE) small molecule antagonists: fluorescence cell-based qHTS assay (AID 1347398). Also: nearly all actives have a fitted effect of over 50% in size. The conditions noted are these: SH-SY5Y cells; Potency: AChE activity; outcome: AChE activity; series mostly up to 115 µM. The gist of the method: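 Homogeneous quantitative HTS format. SH-SY5Y cells seeded at 2,000 per well settle overnight at 37 C. Compound pretreatment runs 30 min (37 C, 5% CO2); substrate/probe mix then reacts 40 min at RT before reading 490/520 nm.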

Experiment [4] has the same target. The experiment is described as follows: Acetylcholinesterase (AChE) small molecule antagonists: enzyme-based qHTS assay with human liver microsomes (AID 1347399). Also: nearly all actives have a fitted effect of over 60% in size. Conditions: Potency: qHTS inhibition; outcome: qHTS inhibition; series mostly up to 115 µM. The method in brief:
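Recombinant human AChE (50 mU/mL in the enzyme mix) and human liver microsomes (0.25 mg/mL final) were preincubated with compound and NADPH (0.25 mg/mL final) for 30 min at 37 C. Acetylthiocholine/DTNB was then added; thiocholine was read colorimetrically after 10 min at room temperature.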

A number with no mark means an inactive call. Results filed as inconclusive are left out. Active and inactive are the calls of the source. Calls follow the shape of the full dose curve.
% is scaled to controls: 0 for no effect and ±100 for the full control effect.

Consider `Cc1cnc(NS(=O)(=O)c2ccc(N)cc2)nc1`, for which the Potency entry in experiment [1], in experiment [2], in experiment [3] and in experiment [4] was “inactive” each time.

Regarding `CC[C@H]1OC(=O)[C@H](C)[C@@H](O[C@H]2C[C@@](C)(OC)[C@@H](O)[C@H](C)O2)[C@H](C)[C@@H](O[C@@H]2O[C@H](C)C[C@H](N(C)C)[C@H]2O)[C@](C)(OC)C[C@@H](C)C(=O)[C@H](C)[C@@H](O)[C@]1(C)O`, the Potency result in experiment [1], in experiment [2], in experiment [3] and in experiment [4] was “inactive” in each case.

Regarding `O=C1C(O)=C(O)C(=O)C(O)=C1O`, the Potency entry in experiment [1], in experiment [2], in experiment [3] and in experiment [4] was “inactive” in each case.

Consider `CC(COc1ccccc1)NN` (centres undefined), for which the Potency entry in experiment [1], in experiment [2], in experiment [3] and in experiment [4] was “inactive” in each case.

Turning to `CC(C)(C)C1CCC(=O)CC1`, the Potency result in experiment [1], in experiment [2], in experiment [3] and in experiment [4] was “inactive” throughout.

On to `NC(Cc1ccc(Cl)cc1)C(=O)O` (centres undefined), for which the activity, negative = inhibition in experiment [1] was 1.17% [at 0.435 µM]. Further, the results for the activity change, negative = inhibition in experiment [2], in experiment [3] and in experiment [4] were 0.0464% [at 0.435 µM], 9.18% [at 0.439 µM] and -1.76% [at 0.435 µM], respectively.

`COc1ccc2nc(NC(=O)Nc3ccccc3)sc2c1`: the Potency result in experiment [1], in experiment [2], in experiment [3] and in experiment [4] was “inactive” in each case.

With `c1ccc(-c2nc[nH]c2-c2ccccc2)cc1`, the Potency entry in experiment [1], in experiment [2], in experiment [3] and in experiment [4] was “inactive” throughout.

With `OCCN1CN(CCO)CN(CCO)C1`, the Potency result in experiment [1], in experiment [2], in experiment [3] and in experiment [4] was “inactive” each time.

Turning to `CCOC(=O)c1ccccc1O`, the Potency result in experiment [1], in experiment [2], in experiment [3] and in experiment [4] was “inactive” in each case.

As to `O=C(C1CCCCC1)N1CC(=O)N2CCCc3ccccc3C2C1` (centres undefined), the Potency entry in experiment [1], in experiment [2], in experiment [3] and in experiment [4] was “inactive” in each case.

As for `O=C1C(=O)c2ccccc2C(O)=C1C1CCC(c2ccc(Cl)cc2)CC1` (centres undefined), the Potency result in experiment [1], in experiment [2], in experiment [3] and in experiment [4] was “inactive” each time.

For the compound `O=S(O)(O)=S`, the activity, negative = inhibition in experiment [1] is -0.643% [at 10.5 µM]. For the same compound, the results for the activity change, negative = inhibition in experiment [2], in experiment [3] and in experiment [4] were 0.136% [at 10.5 µM], 2.89% [at 10.5 µM] and 0.162% [at 10.5 µM], respectively.

As for `C/C=C/C(=O)Oc1c(CCCCCC(C)C)cc([N+](=O)[O-])cc1[N+](=O)[O-]`, the Potency entry in experiment [1], in experiment [3] and in experiment [4] was “inactive” each time. For the same compound, the Potency in experiment [2] is 71 µM (active).

On to `CCN(CC)CCCN(c1ccccc1)C1Cc2ccccc2C1`, for which the Potency entry in experiment [1], in experiment [2], in experiment [3] and in experiment [4] was “inactive” in each case.

For the compound `CCCCCCCCC(=O)Cl`, the Potency entry in experiment [1], in experiment [2], in experiment [3] and in experiment [4] was “inactive” each time.

With `[Ca+2]`, the Potency entry in experiment [1], in experiment [2], in experiment [3] and in experiment [4] was “inactive” throughout.

Take `CCO[Si](C)(C)OCC`: the Potency result in experiment [1], in experiment [2], in experiment [3] and in experiment [4] was “inactive” each time.

For `Cc1c(C(=O)NN2CCCCC2)nn(-c2ccc(Cl)cc2Cl)c1-c1ccc(Cl)cc1`, the Potency entry in experiment [1], in experiment [2], in experiment [3] and in experiment [4] was “inactive” in each case.

Consider `Cc1ccccc1N=C(N)N=C(N)N`, for which the Potency result in experiment [1], in experiment [2], in experiment [3] and in experiment [4] was “inactive” each time.

As to `CN1CCCC1`, the Potency result in experiment [1], in experiment [2], in experiment [3] and in experiment [4] was “inactive” throughout.

In the case of `CCOC(=O)[C@@](C)(N)Cc1ccc(O)c(O)c1`, the Potency result in experiment [1], in experiment [2], in experiment [3] and in experiment [4] was “inactive” throughout.

`Cc1cccn2c(=O)c(-c3nnn[nH]3)cnc12`: in experiment [1], the activity, negative = inhibition was -0.311% [at 23.6 µM]. In addition, the activity change, negative = inhibition in experiment [2] is -2.02% [at 23.6 µM]; in experiment [3] it was -17.5% [at 23.8 µM]; in experiment [4], -5.01% [at 23.6 µM].

Turning to `c1ccc2occc2c1`, the Potency result in experiment [1], in experiment [2], in experiment [3] and in experiment [4] was “inactive” in each case.

Turning to `N#Cc1c(F)cccc1F`, the Potency entry in experiment [1], in experiment [2], in experiment [3] and in experiment [4] was “inactive” each time.

Consider `O=C(NCCO[N+](=O)[O-])c1cccnc1`, for which the Potency result in experiment [1], in experiment [2], in experiment [3] and in experiment [4] was “inactive” each time.

Turning to `CC(C)NCCCC1(C(N)=O)c2ccccc2-c2ccccc21`, the Potency result in experiment [1], in experiment [2], in experiment [3] and in experiment [4] was “inactive” in each case.

Take `CCc1ccc(C=O)cc1`: the Potency result in experiment [1], in experiment [2], in experiment [3] and in experiment [4] was “inactive” each time.

For the compound `CCOC(=O)CC`, the Potency entry in experiment [1], in experiment [2], in experiment [3] and in experiment [4] was “inactive” each time.

For the compound `O=C1CCC(=O)N1Cl`, the Potency result in experiment [1], in experiment [2], in experiment [3] and in experiment [4] was “inactive” each time.

Consider `CCCCC1=NC2(CCCC2)C(=O)N1Cc1ccc(-c2ccccc2-c2nn[nH]n2)cc1`, for which the Potency entry in experiment [1], in experiment [2], in experiment [3] and in experiment [4] was “inactive” throughout.
